According to PubChem BioAssay AID602233 (National Center for Advancing Translational Sciences (NCATS), 2012):
Screen size: about 380,000 compounds; about 170 (0.045%) were called active. Calls come from the whole dose curve; as a rule, active = well fitted inhibition curve with a large enough effect; inconclusive = small, poorly fitted or top-dose-only effect; inactive = no such curve, though single readings can be large or run the other way. The full list was thinned out, with actives kept by preference.

These compounds were tested against Phosphoglycerate kinase, glycosomal (Trypanosoma brucei brucei) (UniProt P07378) (assay: qHTS Assay to Find Inhibitors of Phosphoglycerate Kinase). Details: PGK/GAPDH coupled, Kinase-Glo luminescence, 60 min; series mostly up to 57.5 µM; activity change, negative = inhibition: at the top concentration.
From the text: Several species of the Trypanosomatidae family of parasitic protozoans cause a spectrum of diseases throughout the tropical and subtropical world. Sleeping sickness, caused by two subspecies of Trypanosoma brucei, is endemic to areas of sub-Saharan Africa, while Chagas disease, a manifestation of Trypanosoma cruzi infection, is prevalent throughout Central and South America. In addition, many species of Leishmania are responsible for a range of cutaneous and visceral diseases, causing ulcers, destructive lesions and kalaazar, a lethal infection of the viscera. Collectively, these organisms infect 30 million people worldwide (~500 million live in endemic areas), and account for ~130,000 deaths annually. Given their debilitating and prevalent nature, trypanosomatid parasites impose a heavy medical, economic and social burden on entire populations, primarily in the developing world. The problem is further exacerbated by the fact that existing treatments have progressed little in the past 50 years, and current drugs show high toxicity and poor efficacy. […] Blood-stream stages of T. brucei are entirely dependent on glycolysis as a source of ATP, and the tricarboxylic acid cycle and oxidative phosphorylation are both repressed. Glycolysis in axenically cultured T. cruzi, representing the intracellular pathogenic stage, is also essential for these parasites. […] Previous studies have shown that the glycolytic enzyme, phosphoglycerate kinase (PGK), is a viable target for drugs to kill these parasites. […] NIH Molecular Libraries Probe Production Network [MLPCN] NIH Chemical Genomics Center [NCGC] MLPCN Grant: R03 MH093212 PI Name: Malcolm Walkinshaw, University of Edinburgh
3ul of substrate/PGK buffer (columns 1,2,5-48) are dispensed into Greiner white solid bottom 1536-well assay plates; columns 3-4 receive only TEA buffer as 0x PGK controls. Compounds are then transferred via Kalypsys pin tool equipped with 1536-pin array (10nl slotted pins, V&P Scientific, San Diego, CA). Following addition of compound, 1ul of GAPDH (100nM final concentration, all columns) is added to initiate the reaction (this upstream coupling enzyme is necessary for in-well production of PGK substrate, 1,3-bisphosphoglycerate (1,3-BPG), which is unstable and not commercially available). The plates are then incubated at room temperature for 60 minutes. Kinase-Glo Plus reagent is added (2ul) and plates incubated for 10 minutes, before being transferred to a ViewLux high-throughput CCD imager (PerkinElmer) wherein single end-point measurements of luminescence are acquired using a clear filter. All reagents are diluted in an assay buffer consisting of 100mM TEA (pH 7.6), 5mM MgCl2 and 0.01% Tween-20.
Note: nearly all actives have a fitted effect of over 60% in size.

Sequence of Phosphoglycerate kinase, glycosomal (Trypanosoma brucei brucei) (P07378 whole entry, looked up): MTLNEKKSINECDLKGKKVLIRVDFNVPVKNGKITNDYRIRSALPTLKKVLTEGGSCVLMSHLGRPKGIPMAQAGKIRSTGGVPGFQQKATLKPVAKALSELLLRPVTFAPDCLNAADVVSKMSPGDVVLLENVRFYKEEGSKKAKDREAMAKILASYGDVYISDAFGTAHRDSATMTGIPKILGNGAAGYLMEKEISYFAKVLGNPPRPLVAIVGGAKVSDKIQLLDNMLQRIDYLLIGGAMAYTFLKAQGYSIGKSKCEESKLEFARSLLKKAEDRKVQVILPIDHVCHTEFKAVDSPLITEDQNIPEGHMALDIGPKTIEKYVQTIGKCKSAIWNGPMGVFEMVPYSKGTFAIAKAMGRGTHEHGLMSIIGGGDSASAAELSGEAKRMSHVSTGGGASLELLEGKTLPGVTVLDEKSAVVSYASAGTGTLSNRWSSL

outcome, inactive:
CCCN1CCN(CCCNC(=O)c2cnn(-c3ccc(C)cc3)c2-n2cccc2)CC1, Cc1cccc(NC(=O)CSc2ncc(-c3ccccc3)[nH]2)c1C, COc1ccccc1NC(=O)c1oc2ccccc2c1NC(=O)C(C)C, COc1ccc(N2CCN(C(=O)c3c(C)oc4nc(C)nc(N5CCCC5)c34)CC2)cc1, CCCS(=O)(=O)c1ncc(Cl)c(C(=O)Nc2scc(-c3ccccc3)c2C(=O)OCC)n1, Cc1ccc(NC(=O)c2cn3c4c(ccc(Cl)c4c2=O)OC(C)C3)cc1C (stereo unspecified), COc1cc(C(CC(=O)NCCC(C)C)N2Cc3ccccc3C2=O)cc(OC)c1OC (stereo unspecified), CC(C)Cn1c(-c2ccc(S(=O)(=O)N3CCOCC3)cc2)csc1=Nc1cc(Cl)ccc1Cl, CCOc1ccc(N(C)S(=O)(=O)c2cc(-c3cnc(C)o3)ccc2OC)cc1, CCOc1ccc(NC(=O)Cn2cc(C(=O)c3ccc(C)cc3)c(=O)c3cc4c(cc32)OCCO4)cc1, CCc1cccc(-n2nnc(-c3nsc(NC(=O)c4ccc(C)cc4)n3)c2C)c1, O=C(NCc1ccc(F)cc1)c1ccc(Cn2c(SCc3ccc(F)cc3)nc3cccnc32)cc1, Cc1c(Cl)cccc1NC(=O)C(=O)NCCc1csc2nc(-c3ccccc3F)nn12, CCOC(=O)C1CCCN(CC(=O)Nc2cc(C)c3c(=O)oc4ccccc4c3n2)C1 (stereo unspecified)

Activity change, negative = inhibition, inactive:
Cc1ccc(-n2nc(CO)c(C(=O)NCCc3ccccc3)n2)cc1 -11.4%, COc1ccc2c(Sc3ccc(C)cc3)c(C(=O)NC(C)c3ccccc3)[nH]c2c1 (stereo unspecified) -15.5%, Cc1ccc(NC(=O)c2oc3ccccc3c2NC(=O)Cc2cccs2)cc1 -7.26%, CCOc1ccc(CNC(=O)CCc2c(C)nn(-c3ccc(N4CCCCC4)nn3)c2C)cc1 -4.7%, Cc1nn2c(=O)cc(COC(=O)c3ccccc3NC(=O)COc3ccccc3C)nc2s1 0.156%, CCOC(=O)C1CCCN(S(=O)(=O)c2cc(-c3cc(C)no3)ccc2OC)C1 (stereo unspecified) -9.52%, CCOc1ccccc1NC(=O)Cn1c(=O)n(Cc2ccco2)c(=O)c2sc3ccccc3c21 -8.83%, Cc1cc(C)c(/C=C/c2onc(C)c2S(=O)(=O)N2CCC(C(=O)Nc3ccc(Cl)cc3C)CC2)c(C)c1 1.64%, COc1ccc(-c2cn3c(C)c(C(=O)Nc4cc(C)cc(C)c4)sc3n2)cc1 -0.686%, COc1cccc(OCCn2c(-c3ccc(Br)cc3)nc3ccccc3c2=O)c1 4.47%, CCOc1ccc(-n2nc3ccc(NC(=O)c4ccc(OC)c(Cl)c4)cc3n2)cc1 9.53%, CCCCOc1ccc(NC(=O)c2cc3c(n(-c4ccc(Cl)cc4)c2=O)CCCC3=O)cc1 -0.531%, O=C(Cn1c(-c2cccs2)cc2ccccc21)NCCc1ccc(Cl)cc1 -6.23%, COc1ccc(-c2c(C)nn3c(N4CCC(C(=O)NCCC(C)C)CC4)cc(C)nc23)cc1OC 0.974%, O=C(NCc1ccccc1Cl)C1=Cc2cc(Br)ccc2OC1 -7.68%, Cc1cccc(C(=O)NCCc2nc3ccccc3n2Cc2ccccc2Cl)c1 2.99%, CCC1CN(S(=O)(=O)c2cc(-c3cc(C)no3)ccc2C)c2cc(C)ccc2O1 (stereo unspecified) -0.193%, O=C1CCCc2cc(S(=O)(=O)N3CCCC(C(=O)NCc4ccccc4)C3)ccc2N1 (stereo unspecified) 6.57%, COc1ccc(Cc2nc3ccc(C(=O)NCc4ccc(OC)cc4OC)cc3o2)cc1 8.22%, COc1ccccc1CNC(=O)c1ccc(-n2c(C)cc3c2CCCC3)cc1 3.07%, COc1ccc(-c2nc(Cn3c(=O)cc(C)c4c(C)nn(-c5ccccc5)c43)c(C)o2)c(OC)c1 9.43%, COc1ccccc1CNC(=O)CCn1c(=O)c2ccccc2n(CC(=O)Nc2ccc(Br)cc2F)c1=O -3.68%, CCc1cccc(NC(=O)CSc2nccn2C)c1 0.152%, Cc1oc2ncnc(N3CCOCC3)c2c1C(=O)NCCc1ccccc1 -4.29%, CCCCNc1ccc(-c2nc(-c3ccncc3)no2)cc1[N+](=O)[O-] -0.547%, Cc1ccc(NC(=O)Cn2cnc3nc4c(cc3c2=O)CCCC4)cc1Cl -6.55%, CCCN1CN=C(NS(=O)(=O)c2ccc(NC(C)=O)cc2)NC1 -8.9%, COC(=O)c1c(NC(=O)CCCOc2ccccc2)sc2c1CCC(C)C2 (stereo unspecified) 9.76%, O=C(c1ccc(Br)cc1)N(Cc1cccs1)c1ccc(F)cc1 3.55%, Cc1ccc(Cn2c(=O)n(CCCC(=O)NCc3ccccc3Cl)c(=O)c3ccccc32)cc1 -2.7%, CCc1ccccc1NC(=O)CSc1nnc(-c2ccccc2)c(-c2ccccc2)n1 9.96%, COc1ccc(S(=O)(=O)NCCSc2nnnn2-c2ccccc2)cc1 -2.3%, COc1ccccc1CNC(=O)c1ccccc1NC(=O)c1nsc2ccccc12 -6.03%, O=C(Cn1c(=O)n(Cc2ccccc2)c(=O)c2sc3ccccc3c21)Nc1ccccc1F -5.67%, CCOc1ccccc1CNCc1c(C(=O)O)c(C)n(Cc2ccc(C)cc2)c1C -6.39%, Cc1cc(C)c(NC(=O)c2cc3sc(Cl)cc3n2C)c(C)c1 5.73%, CN1c2ccc(Cl)cc2-c2nc(SCC(=O)Nc3cc(F)ccc3F)ncc2S1(=O)=O -1.46%, COc1cccc(NC(=O)CN2C(=O)c3ccccc3Sc3ncccc32)c1 -0.909%, CCC(=O)N1CCc2cc(S(=O)(=O)NC(CC(C)C)C(=O)NCCc3cccc(C)c3)ccc21 (stereo unspecified) 7.21%, CCc1ccc(NC(=O)N2CCN(C(=O)c3nsc4ccccc34)CC2)cc1 6.83%, CCCCOc1ccc(CNC(=O)c2ccc3c(c2)N(C)C(=O)C2CCCCN32)cc1 (stereo unspecified) -2.79%, COc1ccc(NC(=O)CCNS(=O)(=O)c2ccc3c(c2)CCCC(=O)N3)cc1Cl 0.351%, Cc1ccc(Cl)cc1NC(=O)CCS(=O)(=O)c1ccc(Br)s1 -2.54%, COc1ccccc1CNC(=O)CCCn1c(=O)c2ccccc2n(CC(=O)Nc2ccc(C)cc2Cl)c1=O -9.25%, COc1ccccc1CNC(=O)c1ccc(NC(=O)N2CC(C)Sc3ccccc32)cc1 (stereo unspecified) 3.38%, CCC(=O)Nc1c(C(=O)N2CCN(c3ccc(F)cc3)CC2)oc2ccccc12 3.16%, COc1ccc(OC)c(NC(=O)C2CCN(S(=O)(=O)c3ccc(C)cc3)CC2)c1 -0.994%
